Reference: PubChem BioAssay AID687021 (Broad Institute, 2013)
Values without a mark were called inactive. Calls of active or inactive are those of the source.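 How the source made its calls: active means compounds lowering luciferase light whose fitted half-effect concentration is at most twice the top tested dose; inconclusive means flat curve with 30 to 70% inhibition, or poor fit; inactive means the rest.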

Assay: luciferase signal loss, tTA control fusion, HeLa F-luc tTA cells, dry powder, counter-screen for HIV Env fusion inhibitor project, dose response (AID 687021)
Settings: luciferase luminescence counterscreen; series mostly up to 35 µM; activity change, negative = inhibition: at the top concentration

Structure (SMILES)	activity change, negative = inhibition [%]	outcome
C[C@H]1CN([C@@H](C)CO)C(=O)c2ccccc2-c2ccccc2CO[C@H]1CN(C)S(=O)(=O)c1ccccc1C#N	39.5	
Cc1noc(C)c1S(=O)(=O)Nc1cccc2c1O[C@H](CN(C)Cc1ccc(C(F)(F)F)cc1)[C@H](C)CN([C@H](C)CO)C2=O	109	
COc1ccccc1CCNCc1ccc(OC)c(OCc2ccccc2)c1		inactive
CCOc1ccc(S(=O)(=O)NCc2ccncc2)cc1		inactive
CCOc1ccc(S(=O)(=O)NCc2ccccc2)cc1	8.56	
C[C@@H]1CN([C@H](C)CO)C(=O)c2cccc(NC(=O)C3CCCCC3)c2O[C@H]1CN(C)Cc1ccccc1	53.5	
Cc1noc(C)c1S(=O)(=O)Nc1cccc2c1O[C@@H](CN(C)Cc1ccc(C(F)(F)F)cc1)[C@H](C)CN([C@@H](C)CO)C2=O	24.8	
O=C(CCCn1c(=S)[nH]c2cc3c(cc2c1=O)OCO3)N1CCN(c2ccc(Cl)cc2)CC1		inactive
COc1ccc(-c2nn(C)c(=O)c3ccccc23)cc1NC(=O)Cn1nc(C)c2ccccc2c1=O		inactive
C[C@@H]1CN([C@H](C)CO)C(=O)c2cccc(NS(=O)(=O)c3ccc(Cl)cc3)c2O[C@@H]1CN(C)Cc1ccc(Cl)c(Cl)c1	37.6	
CC(=O)Nc1ccc(NC(=O)CN(c2ccc(C34CC5CC(CC(C5)C3)C4)cc2)S(C)(=O)=O)cc1		inactive
CC(C)(C)c1ccc(-c2noc(CCC(=O)NCC3CCCO3)n2)cc1 (configuration not stated)	26.6	
CCOc1ccc(S(=O)(=O)NCc2ccncc2)cc1Cl	43.3	
Cc1ccc(S(=O)(=O)N(C)C[C@@H]2Oc3ccc(NS(=O)(=O)c4c(C)noc4C)cc3CC(=O)N([C@H](C)CO)C[C@@H]2C)cc1	54.9	
Oc1ccc(CNc2ccccc2F)c2cccnc12	21.1	
CCOc1ccc(OCC)c(S(=O)(=O)NCc2ccncc2)c1		inactive
CCCNC(=O)N1[C@H](C#N)[C@H](c2ccc(-c3cccnc3)cc2)[C@@H]1CO	7.74	
Cc1noc(C)c1S(=O)(=O)Nc1cccc2c1O[C@H](CN(C)Cc1ccc(C(F)(F)F)cc1)[C@@H](C)CN([C@H](C)CO)C2=O	57.2	
Nc1nonc1C(=O)NCCNCc1c(OCc2ccccc2F)ccc2ccccc12		inactive
CCCC#Cc1ccc2c(c1)O[C@@H](CN(C)S(=O)(=O)c1cccc(F)c1)[C@@H](C)CN([C@H](C)CO)S2(=O)=O	30.7	
CCCOc1ccc(S(=O)(=O)NCc2ccncc2)c2ccccc12		inactive
Cc1oc(-c2ccc(Cl)cc2)nc1CN1CCCC(C(=O)NCc2cccnc2)C1 (configuration not stated)	40.5	
